# In publication PMC7819943, “Rice protein-binding microarrays: a tool to detect cis-acting elements near promoter regions in rice”:
# The full ranking holds about 39,000 sequences; the median of “fluorescence intensity (a.u.)” is about 4,300, and the highest 2% start at about 39,000. The list comes from a sample in which the highest values are over-represented; it also holds similar and randomly drawn sequences.
# Biological target: T1, OsSMF1 (Oryza sativa, UniProt Q6ZLB0 1-436)
# T1 sequence: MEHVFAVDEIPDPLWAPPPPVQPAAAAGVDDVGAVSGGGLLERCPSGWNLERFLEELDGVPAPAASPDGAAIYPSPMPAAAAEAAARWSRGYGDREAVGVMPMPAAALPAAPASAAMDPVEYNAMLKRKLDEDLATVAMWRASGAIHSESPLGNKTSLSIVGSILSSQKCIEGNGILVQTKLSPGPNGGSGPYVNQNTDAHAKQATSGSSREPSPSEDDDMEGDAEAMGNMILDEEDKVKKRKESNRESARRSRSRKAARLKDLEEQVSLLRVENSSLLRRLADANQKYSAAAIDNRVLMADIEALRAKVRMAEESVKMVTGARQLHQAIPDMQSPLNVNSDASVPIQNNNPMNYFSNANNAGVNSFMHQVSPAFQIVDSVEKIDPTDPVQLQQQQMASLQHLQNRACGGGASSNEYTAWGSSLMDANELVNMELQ
# Experiment: protein-binding microarray (RPBM); PBS, 2% BSA, 51.3 ng/ul salmon testes DNA, 50 uM zinc acetate, 200 nM TF, 25 C, 1 h; high values mean tight binding
# Conditions: protein: recombinant; tags: N-terminal polyhistidine and DsRed monomer fusion (pET32a); chain copies: 2; label: CyDye5-dUTP incorporated in the synthesized complementary strand; 3' TTTTT single-stranded linker to array surface; dsDNA, one strand shown
# Procedure, shortened: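 For the binding signal, per-feature fluorescence intensity was read in arbitrary units on an Axon 4000B scanner. Before scanning, a 2% BSA-blocked custom Agilent array made double-stranded with Cy5-dUTP was washed after 1 h at 25 °C with 200 nM protein and 50 µM zinc acetate. The proteins were Ni–NTA-purified transcription factors with N-terminal polyhistidine and DsRed fusions, expressed in E. coli BL21-CodonPlus.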
row,Sequence,binding signal
1,GGGTGAAGCGTCGCGCGGCGCGCCGTGGCGTGGCGTGGCGCGGAGTCACCTAGTGCAG,6090 fluorescence intensity (a.u.)
2,TTTCAAAATATTCAGTTTGAGAATATGTAAATCTTATGGGCGGAGTCACCTAGTGCAG,20100 fluorescence intensity (a.u.)
3,AGTTGGCGTGGATGGCCACGATTCTGGACCCGGGGTTGCCCGGAGTCACCTAGTGCAG,3600 fluorescence intensity (a.u.)
4,GATTACATGTAGACTATTTATCTACGTGGACAAAATCTCTCGGAGTCACCTAGTGCAG,13100 fluorescence intensity (a.u.)
5,GATCGACGGCGACGCCCCTGGAAGGAGCGGAATAGACCACCGGAGTCACCTAGTGCAG,46700 fluorescence intensity (a.u.)
6,ACAGGAGCACCATCAACAGCTGACAACTTGGCATTGGTATCGGAGTCACCTAGTGCAG,3680 fluorescence intensity (a.u.)
7,GTAACGTACGACCGTTGTCATCGTAGACGCTTCCCGGATTCGGAGTCACCTAGTGCAG,45700 fluorescence intensity (a.u.)
8,CCCACCTTTCAAATTCCACGTCCGCCAATAATATTATTACCGGAGTCACCTAGTGCAG,6710 fluorescence intensity (a.u.)
9,AATGTTTGGGTTCGAATTTAGTGGGTGGGTTTGGAGTTTGCGGAGTCACCTAGTGCAG,4670 fluorescence intensity (a.u.)
10,CACCTATCCATCCATCCATGTGTGGTGTCGTGTCAGCGTTCGGAGTCACCTAGTGCAG,6950 fluorescence intensity (a.u.)
11,GAGATGTCTGAACAAACAGATGGACGTGTAATGTTGTGGACGGAGTCACCTAGTGCAG,3400 fluorescence intensity (a.u.)
12,ATGAGAGATAAGTAGATGACACATTCACAGTTGCTATAGTCGGAGTCACCTAGTGCAG,4040 fluorescence intensity (a.u.)
13,CAAATGTTCTTTTGACGTATATGACCACATATTTGCAGTACGGAGTCACCTAGTGCAG,3520 fluorescence intensity (a.u.)
14,GTTTATTCCAAGTGGTGGATGCTGATGAATTAAGTATATACGGAGTCACCTAGTGCAG,3140 fluorescence intensity (a.u.)
15,ATCCTTCATTATGTTAGAGTACCACATGGGAAGTCGAGACCGGAGTCACCTAGTGCAG,3750 fluorescence intensity (a.u.)
16,GGATCGAAACTTGTGTTAAACACGTCAACTTCATGCATCTCGGAGTCACCTAGTGCAG,3310 fluorescence intensity (a.u.)
17,GCAAACAAAATATACCTGCCAAGTCAACTTCACGGCCGGACGGAGTCACCTAGTGCAG,4280 fluorescence intensity (a.u.)
18,TATCCAGGCGCACGACACTTGACAACTCTGTACTACGTAGCGGAGTCACCTAGTGCAG,38900 fluorescence intensity (a.u.)
19,GCAATTCACTCCAGTTCACTTTGCCAGCTTGTCTCTCTGACGGAGTCACCTAGTGCAG,3520 fluorescence intensity (a.u.)
20,GCTTGCTGCTGCTGCTGCTGATAGTTTAGCTTGAGAGAGCCGGAGTCACCTAGTGCAG,22700 fluorescence intensity (a.u.)
21,CGGAAACAGATCATCAAACCCATACGTCAGTGATCCAAGTCGGAGTCACCTAGTGCAG,3410 fluorescence intensity (a.u.)

row,Sequence,binding signal
1,TGAAATACTTACAAGTCGATCGAACAACACCTGTCATCATCGGAGTCACCTAGTGCAG,4160 fluorescence intensity (a.u.)
2,CCACGAACAGCTACACGTCTCCTTCTCCTTCTTCGATTTCCGGAGTCACCTAGTGCAG,37400 fluorescence intensity (a.u.)
3,TACCTCTTCAGTACAGCTGCAGCTGCTGACTGCTCACTACCGGAGTCACCTAGTGCAG,4340 fluorescence intensity (a.u.)
4,GCATGGCGCCGCCATCTCGGATTCGCCGTAGTGTCTCCGCCGGAGTCACCTAGTGCAG,35300 fluorescence intensity (a.u.)
5,CTACTGACACGTAGGTGCCACCATGGCATGCCACGTCAGCCGGAGTCACCTAGTGCAG,61500 fluorescence intensity (a.u.)
6,TCAAGATCCAACAGCTTGTCTCGTGCTCGTCACAGCTTCTCGGAGTCACCTAGTGCAG,3230 fluorescence intensity (a.u.)
7,CTCGGCTGTTGCGCCTTCGTTTTGCACCGAGGCTGTGCTACGGAGTCACCTAGTGCAG,55500 fluorescence intensity (a.u.)
8,ACGACATGCGTGCAAATGCATTGTAAATTTGTAATACGGCCGGAGTCACCTAGTGCAG,22300 fluorescence intensity (a.u.)
9,CACCAGCACATAAACACAAACCCACAGAAGACATTGCATTCGGAGTCACCTAGTGCAG,5420 fluorescence intensity (a.u.)
10,CACCTTCTTCAAGCTCCCTCCTCTGAAGCCTCTTCTTCTTCGGAGTCACCTAGTGCAG,34900 fluorescence intensity (a.u.)
11,TTGCAGCAGAATACTTACCACGACAGAATTTGAGGATCTACGGAGTCACCTAGTGCAG,29500 fluorescence intensity (a.u.)
12,GCCTCCACCTCGCTGCTGCTCCGCCAGCTAGTAGCCGCCACGGAGTCACCTAGTGCAG,3350 fluorescence intensity (a.u.)
13,TTATGAGTTTAGAGGGATGATTAGGATACATGGGAATTTTCGGAGTCACCTAGTGCAG,22200 fluorescence intensity (a.u.)
14,TGCCGCCGCCGTCGTCACCGTCGCCGCCTCCGTGCTCATGCGGAGTCACCTAGTGCAG,6030 fluorescence intensity (a.u.)
15,TTTGGCATACCTGGAGCAGATCAGGCAGCACATGGCGAGGCGGAGTCACCTAGTGCAG,25600 fluorescence intensity (a.u.)
16,CGGGAGAGAGATCAGATGCGGCATGGCGTGGCCGTGGCGTCGGAGTCACCTAGTGCAG,3380 fluorescence intensity (a.u.)
17,GCGTGGTGCGTATCGTGCTCATCGCATCGGCCTCCGTATACGGAGTCACCTAGTGCAG,40000 fluorescence intensity (a.u.)
18,ATATGTGCTGGCCGCTGAGGTATACAGTATATGGGCCAACCGGAGTCACCTAGTGCAG,3580 fluorescence intensity (a.u.)
19,TTCATCCTCGGCCACTCCTACGTCAAGGCCAAGAGCGGCTCGGAGTCACCTAGTGCAG,3600 fluorescence intensity (a.u.)
20,CGAAGTCGTGCTGCGCTCCGACTCAGCTGCATCGTCACTCCGGAGTCACCTAGTGCAG,5960 fluorescence intensity (a.u.)
21,TATGTGGACCATAGTGGCCTTCGGCAATATGGATTAGTAGCGGAGTCACCTAGTGCAG,47700 fluorescence intensity (a.u.)
